Compound activity (PubChem BioAssay)
aSyn 5UTR act = Activators via SNCA 5'UTR binding, MLPCN. alpha-synuclein 5'UTR reporter, activators screen. activity score, % (tested at 7.5 µM), hits read low. 300,000 tested, 7.1% active. AID 1814; in the data active means activity score below about -60%
The depositor's hits bear a star. The list is a sample of the results.

SMILES | aSyn 5UTR act
C/C(CC(=O)Nc1ccc(Cl)cc1C(F)(F)F)=N\NC(=O)c1cccs1 | -106.2*
Cc1ccc(-c2noc(CN3CCOCC3)n2)cc1 | -86.7*
CCN(CC)C(NC(=O)c1ccccc1)C(=O)c1ccccc1 (stereo not given) | -68.9*
COCc1nn2c(N)c(-c3ccccc3)cnc2c1-c1ccccc1 | -105.5*
Cc1cc(C(=O)N/N=C/c2ccc([N+](=O)[O-])s2)n[nH]1 | 79.3
COc1ccc(NC(=O)c2cccc([N+](=O)[O-])c2)cc1 | -105.0*
Cc1c(C(=O)Nc2cc(F)ccc2F)sc2nc3n(c(=O)c12)CCCCC3 | -118.3*
CCOc1ccc2[nH]c3ncccc3c(=O)c2c1 | -138.6*
O=C(Nc1cc(=O)[nH]c(=O)[nH]1)c1cc(Cl)ccc1Cl | -64.9*
COc1ccccc1C(=O)Nc1nc2ccccc2s1 | 109.3
Cc1cc(NC(=O)C(=O)c2cn(C)c3ccccc23)no1 | -71.7*
COc1ccc(-c2cc(C(=O)N3CCOCC3)no2)cc1 | 72.6
CC1CCCC(C)N1C(=O)c1cc(-c2cccs2)on1 (stereo not given) | -137.0*
CC(C)(C)NC(=O)CSc1ncnc2c1cnn2-c1ccccc1 | -73.1*
O=C(Nc1ccc(C(=O)N2CCOCC2)cc1)Nc1cccc(Cl)c1 | -139.1*
Cc1cccc(-c2cc3nc4c(c(NCc5ccco5)n3n2)CCCC4)c1 | -92.5*
CN(C)c1ccc(-c2sc(Nc3ccccc3)n[n+]2-c2ccc(F)cc2)cc1 | -203.5*
Cc1ccsc1/C=N\NC(=O)c1ccc2c(c1)OCO2 | -96.9*
O=C(Nc1ccn(Cc2ccccc2)n1)c1ccc2c(c1)OCO2 | -170.6*
Cc1cccc(NC(=O)c2ccc(Cl)c(S(=O)(=O)N3CCCC3)c2)n1 | -68.0*
Cc1ccc(NC(=S)Nc2ccccn2)cc1C | -112.0*
O=C(N/N=C/C(Br)=C/c1ccccc1)c1cccs1 | -365.7*
COCc1cc(=O)oc2cc(NC(=O)c3ccc(C(C)(C)C)cc3)ccc12 | -110.2*
CCN(CC)C(=O)CCc1nnc(Cc2cccc(C(F)(F)F)c2)o1 | -177.1*
CCCCCC(C)NC(=S)NC(=O)c1cc(S(=O)(=O)N2CCOCC2)ccc1C (stereo not given) | 66.2
SMILES | aSyn 5UTR act
Cc1cc2nc(-c3ccc(SCC(=O)Nc4ccc(S(=O)(=O)NC5CC5)cc4)nc3)[nH]c2cc1C | -115.7*
CC(=O)c1cccc(OCc2cc(C(=O)N3C[C@@H](C)O[C@@H](C)C3)no2)c1 | -75.3*
COc1ccc(N2Cc3ccccc3/C2=N\C(=O)Nc2ccccc2)cc1 | -64.4*
O=C(Nc1nc(-c2ccccn2)cs1)C12CC3CC(CC(O)(C3)C1)C2 | -68.2*
COc1ccc(-c2cccc(C(=O)Nc3cccc(C(=O)O)c3)c2)cc1 | -149.3*
Cc1ccc(SCC(=O)Nc2nccs2)cc1 | -107.3*
Cc1scc(C(=O)N/N=C/c2ccco2)c1C | -86.4*
Cc1ccccc1NC(=O)Nc1ccccn1 | -110.7*
COc1ccc(C(=O)Nc2ccc(N3CCN(C)CC3)cc2)cc1 | -164.6*
CCCCNc1c(-c2ccc(-c3cccc(Cl)c3)cc2)nc2ccccn12 | -104.9*
O=C(NCCSc1ccccc1)c1ccccc1 | -190.6*
CCC(C)c1ccc(NC(=O)C2CC2)cc1 (stereo not given) | -73.3*
C=CCNC(=S)NNC(=O)COc1ccc2cc(Br)ccc2c1 | -156.9*
C/C(=N\NC(=O)CCCNc1ccc(C)cc1)c1ccccn1 | 78.3
Cc1ccc(S(=O)(=O)N(C(=O)c2ccncc2)c2ccc(OC(=O)c3ccncc3)c3ccccc23)cc1 | -64.8*
CCOc1ccccc1CNC(=O)c1cc2oc3ccccc3c2n1CC | 65.6
CCOc1ccccc1C(=O)Nc1ccsc1C(=O)OC | 65.3
COC(=O)C1CCN(C(=O)/C=C/c2ccc3c(c2)OCO3)CC1 | -66.3*
CC(=O)COC(=O)c1ccc2noc(-c3ccccc3)c2c1 | -78.0*
O=C(NN(c1ccccc1)c1ccccc1)c1ccc([N+](=O)[O-])o1 | -83.2*
COc1ccc(C(=O)Cc2ccc3c(c2)OCO3)c(O)c1 | -106.9*
COc1ccc(C(=O)NCCCc2ccccc2)cc1 | -149.1*
Cn1c(NC(=O)c2cccnc2)nc2ccccc21 | -101.3*
CC(C)c1ccc(NC(=O)c2ccc(NS(C)(=O)=O)cc2)cc1 | -75.8*
Brc1ccccc1OCCCn1cnc2ccccc21 | -93.1*
SMILES | aSyn 5UTR act
O=C(Nc1ccc2c(c1)oc1ccccc12)c1ccc2c(c1)OCO2 | -232.7*
CC(=O)c1c(C)[nH]c(C(=O)OCc2ccccc2F)c1C | -100.7*
CCOc1ccc(OCc2ccc(C(=O)NC(C)(C)C)o2)cc1 | -70.3*
COc1ccc(NC(=O)CSc2ccccn2)cc1 | -78.7*
CN(C)C(=O)c1cc(C(=O)c2ccc(C(F)(F)F)cc2)c[nH]1 | -151.0*
Cc1ccc(NC(=O)c2ccc3c(c2)NC(=O)CS3)nc1 | -92.6*
CCOC(=O)c1cnc2c(-c3ccc(Cl)cc3)cnn2c1C | -97.6*
O=C(CSC(=S)N1CCOCC1)c1cc2ccccc2oc1=O | -63.2*
Cn1ccnc1SCC(=O)c1ccc(O)cc1 | -65.2*
Cc1cc(N2CCCCC2)n2ncc(-c3ccc(Cl)cc3)c2n1 | -181.3*
COC(=O)Nc1nc2ccc(Br)cc2s1 | -147.6*
Cc1nn2c(N)c(-c3ccccc3)cnc2c1-c1ccccc1 | -131.2*
Cc1occc1C(=O)N/N=C/c1ccc(OCc2ccccc2)cc1 | -137.7*
CCCC[n+]1ccn(C2=C([O-])c3ccccc3C(=O)/C2=N\S(=O)(=O)c2ccc(Cl)cc2)c1 | 66.0
O=C(Nc1cccc(Cl)c1N1CCCC1)c1cccc(-c2cc3ccccc3oc2=O)c1 | -100.9*
COc1ccc(-n2c(C)cc(/C=C3/SC(=S)N(C)C3=O)c2C)cc1 | -85.4*
COc1cc(OC)cc(C(=O)Nc2sc3c(c2C(N)=O)CCC3)c1 | -105.4*
COC(=O)c1sccc1NC(=O)c1csc(C)c1 | -80.2*
Cc1ccc(O)c(NC(=O)c2cc([N+](=O)[O-])ccc2Cl)c1 | -62.0*
Cc1ccc(CSc2nc3ccccc3cc2C=O)cc1 | 93.4
Cc1ccc(NC(=O)c2ccc(OCC3CCCO3)cc2)cc1 (stereo not given) | -122.8*
CC1Cc2cc(/C(O)=C3/C(=O)C(=O)N(CC4CCCO4)C3c3ccco3)ccc2O1 (stereo not given) | -61.6*
CCCCNC(=O)C1CC(c2cccc([N+](=O)[O-])c2)=NO1 (stereo not given) | -170.8*
Cc1ccc(/C=N/Nc2ccc(C(=O)O)cc2)o1 | -69.5*
Cc1ccc(-c2nc(N=Nc3ccc(O)cc3)n[nH]2)cc1 | -182.1*
SMILES | aSyn 5UTR act
COc1cc(Cl)ccc1OCc1cc(C(=O)N(C)Cc2cccc3cnccc23)no1 | -76.7*
O=C(Nc1cc(N2CCCCC2)ncn1)c1ccc(F)cc1 | -86.3*
COc1ccc(-c2nnc(NC(=O)c3ccc(S(=O)(=O)N4CCCc5ccccc54)cc3)o2)cc1 | 69.0
Nc1c(C(=O)N2CCOCC2)sc2nc3c(cc12)CCCC3 | 75.7
Cc1ccc(C(=O)N/C(=C\c2ccc(-c3ccccc3[N+](=O)[O-])o2)C(=O)NCCCN2CCOCC2)cc1 | 70.6
O=C(Nc1ccc(C(=O)c2ccccc2)cc1)c1ccccc1 | -188.7*
O=C(NCC(=O)N1CCCCC1)c1ccc(Cl)cc1Cl | -117.0*
O=C1NC(=O)/C(=C\c2ccc(OCc3cccc(C(=O)O)c3)c(Cl)c2)N1 | 69.9
Cn1/c(=N/NC(=O)c2ccccc2Br)sc2ccccc21 | -75.1*
Cc1nc(C(=O)Nc2ccccc2)sc1C1(C)CC(c2cccnc2)=NO1 (stereo not given) | -111.1*
CCN(CC)S(=O)(=O)c1ccc(Nc2nc3ccccc3n3nnnc23)cc1 | -86.6*
CCN(CC)C(=O)c1ccc2nc3ccccc3nc2c1 | 50.2
Cc1ccc(NC(=O)C2=NNC(=O)CC2)cc1F | -74.9*
